From PubChem BioAssay AID1049 (The Scripps Research Institute Molecular Screening Center, 2008)
The campaign covered roughly 200,000 compounds. About 780 (0.39%) were called active. This is one part of a sample in which actives are shown more often than they occur. Values without a mark were called inactive. Cut-off read from the data, not from the text of the source: active = TR-FRET ratio above about 2000; inactive = the rest.

Assay: TR-FRET signal artefacts, primary screen, artefact control for PPARgamma SRC-2 agonist project, biochemical (AID 1049)
Details: TR-FRET artefact counter-screen; at 8 µM; stronger effect = higher value

Row | SMILES | TR-FRET ratio
1 | COc1ccccc1C1/C(=C(/O)c2ccc(OC(C)C)cc2)C(=O)C(=O)N1c1cc(C)on1 (stereo not drawn) | 1930
2 | Cc1ccc2[nH]c(=O)c(CN(CC3COCCO3)C(=O)Nc3ccccc3C)cc2c1 (stereo not drawn) | 1560
3 | CCN(CC)S(=O)(=O)c1ccc(N(C)Cc2cccc(OC)c2OC)nc1 | 1770
4 | Cc1nnc(SCc2cccc(Cl)c2)n(N)c1=O | 1460
5 | O=C(O)Cc1sc(-c2ccccc2)nc1-c1cccs1 | 2400 (active)
6 | CC(C)OCCCNC(=O)c1ccc(C2SCC(=O)N2Cc2ccco2)cc1 (stereo not drawn) | 1510
7 | CC(NC(=S)Nc1ccc(S(N)(=O)=O)cc1)c1ccc2c(c1)OCO2 (stereo not drawn) | 1640
8 | CN(C)c1ccc(N/C=C/C(=O)C(F)(F)F)cc1 | 2200 (active)
9 | CC(=O)c1cccc(CN2CCC(CO)(Cc3ccccc3)CC2)c1 | 1590
10 | CC(C)(C)N(CC#CCC(O)(c1ccccc1)C1CCCC1)CCO (stereo not drawn) | 1230
11 | Cc1cc(C)c(NC(=O)CS(=O)CC(=O)Nc2cccnc2)c(C)c1 (stereo not drawn) | 1340
12 | Cc1ccc(-c2nc(-c3cccnc3)sc2CC(=O)Nc2ccc(C)c(Cl)c2)cc1 | 2240 (active)
13 | CCCn1c(N)c(C(=O)CSc2nc3ccccc3c(=O)n2-c2ccc(OC)cc2)c(=O)[nH]c1=O | 1480
14 | COc1cc(OC)cc(C(=O)Nc2ccc(-c3nc4ccccc4o3)c(O)c2)c1 | 2300 (active)
15 | CCn1c(=O)cc(SCC(=O)NCc2ccc3c(c2)OCO3)c2ccccc21 | 2130 (active)
16 | Cc1cc([N+](=O)[O-])nn1CCCC(=O)Nc1cccnc1Cl | 1580
17 | COc1cc(NC(=O)COC(=O)CSc2ccc3ccccc3c2)c(C)cc1[N+](=O)[O-] | 1450
18 | Cc1ccc(CN2CCN(Cc3ccc(OCCO)cc3)CC2CCO)o1 (stereo not drawn) | 1600
19 | COc1ccc(C2C(C#N)=C(N)N(c3ncn[nH]3)C3=C2C(=O)CCC3)cc1 (stereo not drawn) | 1620
20 | CNc1nccc(-c2ccc(Cl)cc2)c1C#N | 1580
21 | CN1CCN(/N=C/c2ccc(C#N)cc2)CC1 | 1460
22 | CCOC(=O)C1CCN(C(=O)CSc2cc(=O)n(C)c3ccccc23)CC1 | 2840 (active)
23 | COc1ccc(NC(=O)COC(=O)c2ccc(NS(=O)(=O)/C=C/c3ccccc3)cc2)cc1 | 1720
24 | N#Cc1c(-c2ccc(Cl)cc2)c2c([nH]c1=S)CCCC2 | 2030 (active)
25 | O=C(CSc1nnc(SCc2ccc(Cl)cc2)s1)N/N=C/c1ccccc1Cl | 1600

Row | SMILES | TR-FRET ratio
26 | CCC1CO/C(=C(\C(=C(Cl)Cl)N2CCOCC2)[N+](=O)[O-])N1 (stereo not drawn) | 1690
27 | CCN(CCn1cccn1)Cc1nc(-c2ccc(C(=O)OC)cc2)no1 | 1990 (active)
28 | CCOC(=O)C1(Cc2cccc(OC)c2)CCN(C(C)CC(C)(C)O)CC1 (stereo not drawn) | 1480
29 | CC(C)OCCCNC(=S)N1CCC(C(=O)c2ccc3c(c2)OCCO3)CC1 | 1610
30 | CCOC(=O)N/N=C/c1cccnc1 | 1680
31 | COc1ccc(C2/C(=C(/O)c3ccccc3)C(=O)C(=O)N2c2ncccn2)cc1OC (stereo not drawn) | 1610
32 | Cc1nc2ccccc2cc1OCc1ccc(F)cc1 | 1730
33 | Brc1ccc(C2CC(c3ccccc3)=Nc3ccccc3N2)cc1 (stereo not drawn) | 1550
34 | Cc1cccc(-c2ncc(CN3CCC(CO)(CCCc4ccccc4)CC3)cn2)c1 | 1690
35 | COc1ccc(NC(=O)c2sc(N3CCOCC3)nc2-c2ccccc2)c(OC)c1 | 1580
36 | O=C(/C=C/c1ccccc1[N+](=O)[O-])OC1CCCCC1=O (stereo not drawn) | 1570
37 | Cc1ccccc1-c1n[nH]c(=S)n1C | 1570
38 | CCOc1ccc(N2CC(C(=O)NCCN3C(=O)S/C(=C\c4cccnc4)C3=O)CC2=O)cc1 (stereo not drawn) | 1470
39 | O=C(COC(=O)c1c2c(nc3ccccc13)CCCC2)c1ccc(Br)s1 | 2060 (active)
40 | CCOc1ccc(N2C(=O)Nc3ccccc3C2(O)C(=O)NCc2ccco2)cc1 (stereo not drawn) | 1700
41 | Cn1c(=O)cc(SCC(=O)N2CCCC2)c2cc(Cl)ccc21 | 2940 (active)
42 | Cc1ccccc1N1CCN(CCCOc2ccc3c(C)cc(=O)oc3c2)CC1 | 1510
43 | Cc1cc(NC(=O)CSc2nnc(Nc3ccccc3F)s2)no1 | 1500
44 | CCOc1ccc(CCNC(=O)CSc2cc(=O)n(C)c3ccc(Cl)cc23)cc1OCC | 1900
45 | Cc1nn(CC#N)c(=O)n1N(C)c1ncc(C(F)(F)F)cc1Cl | 1490
46 | CN(C)/C=C(/C(=O)c1ccccc1)S(=O)(=O)c1ccc(Cl)cc1 | 1390
47 | CN(C)C(CNC(=O)c1cccc(C#N)c1)c1ccco1 (stereo not drawn) | 1390
48 | CCOC(=O)c1cc2sccc2n1Cc1ccc(C#N)cc1 | 1400
49 | Cc1ccc(S(=O)(=O)Nc2nc3ccccc3s2)cc1[N+](=O)[O-] | 1360
50 | COc1cc(C2C(C(=O)c3ccc(C)o3)=C(O)C(=O)N2Cc2cccnc2)ccc1O (stereo not drawn) | 1570

Row | SMILES | TR-FRET ratio
51 | C/C=C(\C)C(=O)NCCN1C2=NC[C@H](Cc3ccc(O)cc3)N2C[C@@H]1Cc1ccc(OC)cc1 | 1390
52 | COc1cccc(-c2ccc(SCC(=O)N3CCN(c4ccccc4)CC3)nn2)c1 | 1690
53 | Cc1ccc(N2C(=O)C(NC(=O)c3c(F)cccc3F)(C(F)(F)F)C3=C2CC(C)(C)CC3=O)cc1 (stereo not drawn) | 1460
54 | COc1cccc(NC(=S)N(Cc2ccc(C)cc2)Cc2ccccn2)c1 | 1700
55 | O=C(c1ccc2ccccc2n1)N1CCN(c2ccccc2Cl)CC1 | 1700
56 | COc1cc(OC)cc(C(=O)Nc2ccc(S(=O)(=O)Nc3cc(C)on3)cc2)c1 | 1400
57 | COc1cc(/C=C/C(=O)OCC(=O)NC(=O)NCc2ccccc2)ccc1OCC#N | 1430
58 | Cc1ccc2nc(-c3cccc(Br)c3)cc(C(=O)Nn3cnnc3)c2c1 | 1400
59 | COc1ccc(C(=O)NC2CCN(C(=S)NCCc3ccccc3)CC2)cc1 | 1560
60 | O=C(COC(=O)/C=C/c1cccc(Cl)c1)NCCc1ccccc1 | 1440
61 | CC1(C)CC(=O)C/C(=N\NC(=O)c2cccs2)C1 | 1760
62 | CC(C(=O)N1CCOCC1)N1c2cccc3cccc(c23)S1(=O)=O (stereo not drawn) | 2090 (active)
63 | Nc1c(NCCc2ccccc2)c2ccccc2oc1=O | 1500
64 | COc1cc(C=O)c(Br)cc1OCC(=O)NCc1ccccc1 | 1530
65 | Cn1c(-c2sc3cc(C(F)(F)F)cnc3c2-c2ccccc2)n[nH]c1=S | 2810 (active)
66 | Cc1cc(NC(C)C)n2c(nc3ccccc32)c1C#N | 1630
67 | O=C(O)Cc1sc(-c2ccc(C(=O)O)cc2)nc1-c1ccccc1 | 1800
68 | CC1Cc2ccccc2N1C(=O)c1cc2sccc2n1Cc1ccccc1 (stereo not drawn) | 1970 (active)
69 | CCc1nnc(NS(=O)(=O)c2ccc(N=Cc3c(C)[nH]n(-c4ccc(C)cc4)c3=O)cc2)s1 | 1630
70 | COC(=O)[C@@H]1CC[C@H](C)[C@@H](c2ccc(C)cc2)N1C(=O)c1ccc(/C=N/O[C@H](C)c2cn([C@@H]3COC[C@H]3O)nn2)cc1 | 1550
71 | Cc1ccc(-c2nc(C)sc2CC(=O)O)cc1 | 1600
72 | Cc1ccc(-c2csc(SCC(=O)Nc3cc(C)on3)n2)cc1 | 1440
73 | O=C(Nc1ccc2oc(-c3ccccc3F)nc2c1)c1ccco1 | 1310
74 | COc1ccc(OCC(=O)Nc2nnc(-c3ccco3)s2)cc1 | 2240 (active)
75 | O=C(/C=C/Nc1ccccc1OC(F)(F)F)C(F)(F)F | 1490

Row | SMILES | TR-FRET ratio
76 | COc1ccc(Cl)cc1C(=O)NCc1cn(C)nc1C | 1670
77 | COc1ccccc1C1/C(=C(/O)c2ccc(C)cc2)C(=O)C(=O)N1Cc1ccco1 (stereo not drawn) | 1510
78 | CCOC(=O)c1sc(NC(=O)CSc2nnc(-c3ccco3)o2)c(C(=O)OCC)c1C | 1590
79 | COc1cccc(NC(=O)c2ccc3c(SCC(=O)O)c4c(nc3c2)CCCC4)c1 | 1460
80 | CCn1c(=O)cc(SCC(=O)NCCC2=CCCCC2)c2ccccc21 | 1870
81 | Cc1ccc(NC(=O)COc2ccc(-n3ccnc3)cc2)cc1Cl | 1510
82 | COc1ccc(Cc2nnc(NC(=O)Cc3cccs3)s2)cc1 | 1330
83 | Cn1c(=O)cc(SCC(=O)N2CCN(C(=O)c3ccco3)CC2)c2ccccc21 | 2320 (active)
84 | CCN1CCC2(CCN(Cc3cn[nH]c3-c3ccc(OC)c(F)c3)C2)C1 (stereo not drawn) | 1730
85 | O=C(Nc1cccc(CCc2ccccn2)c1)c1ccc(Cl)cc1 | 1410
86 | Cc1cc(C)nc(/N=C2\NC(=O)CC(C(=O)O)N2c2ccc(Cl)cc2Cl)n1 (stereo not drawn) | 1590
87 | CC(=O)c1sc2nc(SCC(=O)N3CCCCC3)[nH]c(=O)c2c1C | 1990 (active)
88 | CCOC(=O)c1sc(NC(=O)CSc2n[nH]c(CC)n2)nc1C | 1730
89 | CCOc1ccc(C(=O)Nc2cccc(-c3ccc4nncn4n3)c2)cc1 | 1400
90 | CNC(=S)N1N=C(c2ccccc2)CC1c1ccc(Br)cc1 (stereo not drawn) | 1990 (active)
91 | Fc1ccc(COc2cccc(-c3n[nH]c(=S)o3)c2)cc1 | 2890 (active)
92 | O=C(c1ccncc1)c1ccc([N+](=O)[O-])cc1 | 1700
93 | Cc1ccc(C(=O)O)cc1N1C(=O)CCCC1=O | 1430
94 | COc1ccc(/C(O)=C2\C(=O)C(=O)N(Cc3ccco3)C2c2ccc(OC)cc2OC)cc1 (stereo not drawn) | 1620
95 | O=C(N1CCCCC1)N1CCN(C(=O)N2CCCCC2)CC1 | 1520
96 | COc1ccc(OC)c(Cc2nnc(CCC(=O)NC3CCCC3)o2)c1 | 1590
97 | O=C(Nc1cccc(O)c1)c1ccc(C(=O)c2ccccc2)o1 | 1480
98 | Cc1ccc(CN(Cc2cccnc2)C(=S)Nc2cccc(Cl)c2C)cc1 | 1420
